For 38 compounds, Potency and outcome results are on record in PubChem BioAssay (NCATS).

Records with an inconclusive call do not appear. Activity calls are given as the source filed them. Calls come from the whole dose curve; as a rule, active = well fitted curve in the direction sought with a large enough effect; inconclusive = small, poorly fitted or top-dose-only effect, or another doubt; inactive = no such curve, though single readings can be large; an effect the other way counts as inactive or inconclusive.

Test [1] is described as follows: Primary qHTS for inhibitors of nuclear receptor binding SET domain protein 2 (NSD2) in an RCH-ACV wild type WT cells (2C) (AID 1645877). Note: nearly all actives have a fitted effect of over 70% in size. Note: potency is the fitted concentration of half-maximal effect.
The target in test [2] is Rap guanine nucleotide exchange factor 3 (Homo sapiens) (UniProt O95398). The test can be described thus: Confirmatory qHTS for antagonist of cAMP-regulated guanine nucleotide exchange factor 3 (EPAC1) (AID 1645880). Note: nearly all actives have a fitted effect of over 55% in size. Note: potency is the fitted concentration of half-maximal effect. In short, it runs like this: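 Released BODIPY-GDP fluoresces less than Rap1-bound BODIPY-GDP; the signal is followed at 480/540 nm at 5-min intervals over 30 min, after 5 min at room temperature. Reactions contain 100 nM EPAC1, 250 nM RAP1B-BODIPY-GDP and 50 uM GDP; results are normalized to ATA and DMSO.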

For test [3] the target is unchanged. The test can be described thus: Confirmatory qHTS for agonist of cAMP-regulated guanine nucleotide exchange factor 3 (EPAC1) (AID 1645881).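 Note: EPAC1 catalysed release of BODIPY-GDP from Rap1B seen as fluorescence loss; nearly all actives have a fitted effect of over 75% in size.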 For orientation: In qHTS, concentration-response curves come from the screen itself.
Test [4] addresses Rap guanine nucleotide exchange factor 4 (Homo sapiens) (UniProt Q8WZA2). Briefly: Confirmatory qHTS for agonist of cAMP-regulated guanine nucleotide exchange factor 4 (EPAC2) (AID 1645884).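 Note: nucleotide exchange releases bodipy-GDP from Rap1 and this lowers its fluorescence; nearly all actives have a fitted effect of over 65% in size.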

Sequence of Rap guanine nucleotide exchange factor 4 (Homo sapiens) (Q8WZA2 whole entry, looked up): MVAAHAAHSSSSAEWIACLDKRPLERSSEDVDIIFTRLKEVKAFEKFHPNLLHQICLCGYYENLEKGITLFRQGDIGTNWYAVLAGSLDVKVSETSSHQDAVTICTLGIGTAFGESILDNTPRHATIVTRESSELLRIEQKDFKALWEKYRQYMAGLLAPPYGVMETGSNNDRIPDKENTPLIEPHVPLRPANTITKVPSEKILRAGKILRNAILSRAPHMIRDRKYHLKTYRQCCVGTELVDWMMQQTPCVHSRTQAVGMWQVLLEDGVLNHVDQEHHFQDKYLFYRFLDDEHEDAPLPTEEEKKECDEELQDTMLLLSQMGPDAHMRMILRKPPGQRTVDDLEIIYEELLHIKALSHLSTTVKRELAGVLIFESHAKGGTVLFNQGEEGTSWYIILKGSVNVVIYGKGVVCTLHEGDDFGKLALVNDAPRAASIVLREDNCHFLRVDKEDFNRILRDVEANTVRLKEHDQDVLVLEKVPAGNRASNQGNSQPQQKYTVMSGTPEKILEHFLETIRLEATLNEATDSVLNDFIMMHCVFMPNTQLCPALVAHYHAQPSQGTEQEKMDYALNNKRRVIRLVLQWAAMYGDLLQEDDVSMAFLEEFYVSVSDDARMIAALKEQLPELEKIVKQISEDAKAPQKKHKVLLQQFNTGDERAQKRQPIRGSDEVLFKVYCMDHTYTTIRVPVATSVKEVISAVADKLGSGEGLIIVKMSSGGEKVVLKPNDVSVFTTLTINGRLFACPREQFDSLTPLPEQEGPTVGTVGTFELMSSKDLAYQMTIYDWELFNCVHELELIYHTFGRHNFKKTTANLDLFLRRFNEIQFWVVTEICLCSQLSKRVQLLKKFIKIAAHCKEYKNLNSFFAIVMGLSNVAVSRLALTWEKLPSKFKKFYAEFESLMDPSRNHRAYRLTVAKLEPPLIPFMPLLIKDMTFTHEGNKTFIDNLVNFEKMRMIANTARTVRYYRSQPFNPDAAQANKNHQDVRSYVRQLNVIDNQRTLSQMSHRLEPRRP
Sequence of Rap guanine nucleotide exchange factor 3 (Homo sapiens) (O95398 whole entry, looked up): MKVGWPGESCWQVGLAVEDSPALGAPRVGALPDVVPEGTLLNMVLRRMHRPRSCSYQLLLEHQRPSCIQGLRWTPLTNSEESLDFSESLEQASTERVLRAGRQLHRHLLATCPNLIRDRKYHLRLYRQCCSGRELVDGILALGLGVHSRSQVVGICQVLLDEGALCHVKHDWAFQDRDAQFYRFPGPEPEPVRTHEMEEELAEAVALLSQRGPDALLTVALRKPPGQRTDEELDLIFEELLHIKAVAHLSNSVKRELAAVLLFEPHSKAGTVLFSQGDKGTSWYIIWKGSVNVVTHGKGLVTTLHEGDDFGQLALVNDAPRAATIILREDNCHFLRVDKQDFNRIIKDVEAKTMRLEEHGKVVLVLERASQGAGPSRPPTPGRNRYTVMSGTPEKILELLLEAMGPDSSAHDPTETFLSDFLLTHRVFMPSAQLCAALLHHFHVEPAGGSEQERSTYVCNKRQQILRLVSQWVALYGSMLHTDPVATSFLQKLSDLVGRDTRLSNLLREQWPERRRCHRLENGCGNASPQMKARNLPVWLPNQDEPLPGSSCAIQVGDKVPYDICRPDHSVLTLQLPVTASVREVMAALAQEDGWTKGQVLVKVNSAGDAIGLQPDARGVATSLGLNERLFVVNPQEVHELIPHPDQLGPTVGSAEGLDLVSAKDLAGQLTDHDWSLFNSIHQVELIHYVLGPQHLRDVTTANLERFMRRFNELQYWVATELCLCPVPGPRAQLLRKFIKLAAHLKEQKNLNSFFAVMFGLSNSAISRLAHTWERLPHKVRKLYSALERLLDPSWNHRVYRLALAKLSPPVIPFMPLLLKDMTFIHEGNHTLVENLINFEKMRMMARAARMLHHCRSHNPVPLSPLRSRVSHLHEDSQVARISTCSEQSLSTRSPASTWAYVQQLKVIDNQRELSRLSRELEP

On to `CC(C)(O)C1Cc2c(ccc(C(=O)CCc3ccccc3)c2O)O1` (centres undefined), for which the Potency entry in test [1] was “inactive”.
The same measure, in the same setting: then `C=C1CC2[C@@]3(C)C=CC(=O)C(C)(C)C3=C(O)C(=O)[C@@]2(C)C2(C(=O)OC)C(=O)C(C)OC(=O)[C@@]12C` (some centres undefined), with 8.93 µM (active).
Regarding `O=C(O)c1ccc(N2C(=O)/C(=C/c3ccc(-c4ccc([N+](=O)[O-])cc4)o3)C=C2c2ccccc2)cc1`, in test [1], the Potency result was “inactive”.
Same read-out and setting: then `CO[C@H]1O[C@@H]2O[C@@]3(C)CCC4[C@H](C)CCC([C@H]1C)[C@]42OO3` (some centres undefined), with 6.49 µM (active); and `CS/C=C/C(=O)O[C@@H]1CCC2=CC(=O)C(=C(C)C)C[C@]2(C)[C@H]1C`, with 11.3 µM (active).
Still for that read-out and setting: then `CN1CCN(c2ccc(-c3cccc(CN4CCOCC4)c3)cc2NC(=O)c2c[nH]c(=O)cc2C(F)(F)F)CC1`, with “inactive”; and `CC(C)=CCc1cc2c(cc1O)OC[C@H]1c3ccc(O)cc3O[C@@H]21`, with 14.2 µM (active).
As for `C=C1/C(=C/C=C2\CCC[C@]3(C)[C@@H]([C@@H](C)OCCC(O)(CC)CC)CC[C@@H]23)C[C@@H](O)C[C@@H]1O`, in test [1], the Potency is 20.5 µM (active).
Consider `CO[C@H]1C[C@@H]2CC[C@@H](C)[C@@](O)(O2)C(=O)C(=O)N2CCCC[C@H]2C(=O)O[C@H]([C@@H](C)C[C@@H]2CC[C@@H](O)[C@H](OC)C2)CC(=O)[C@H](C)/C=C(\C)[C@@H](O)[C@@H](OC)C(=O)[C@H](C)C[C@H](C)/C=C/C=C/C=C/1C`, for which the Potency in test [1] is 25.8 µM (active).
As to `COc1ccccc1C(=O)Nc1cc2c(cc1N1CCCC1)n(C)c(=O)n2C`, the Potency in test [1] was 23.5 µM (active).
Same read-out and setting: then `C=C1C(=O)O[C@@H]2/C=C(\CO)CC/C=C(\CO)[C@H](OC(C)=O)C(OC(=O)C(C)CC)C12` (some centres undefined), with 5.02 µM (active).
In the case of `C=C1C(=O)OC2C3=C(C)C(=O)CC3C(C)CC(O)C12` (centres undefined), the Potency in test [1] is 14.5 µM (active).
As for `C=CC(C)(C)c1[nH]c2ccccc2c1C[C@@H]1NC(=O)[C@H](C)NC1=O`, in test [1], the Potency entry is “inactive”.
Consider `COc1cc(OC)c(NC(=O)c2ccc(Cc3cc4c(cc3C)C(C)(C)CCC4(C)C)o2)c(OC)c1`, for which, in test [1], the Potency was 23 µM (active).
In the case of `CC[C@H](C)/C=C(C)/C=C/C1=CC2=C(Cl)C(=O)[C@](C)(O)[C@H](OC(C)=O)[C@H]2CO1`, the Potency in test [1] is 10.1 µM (active).
In the case of `CC(O)C(C)n1ncn(-c2ccc(N3CCN(c4ccc(OCC5COC(Cn6cncn6)(c6ccc(Cl)cc6Cl)O5)cc4)CC3)cc2)c1=O` (centres undefined), the Potency result in test [1] is “inactive”.
The same measure, in the same setting: then `COc1cc2c(c(OC)c1CC=C(C)C)C[C@H](c1ccc(O)c(CC=C(C)C)c1O)CO2`, with “inactive”; and `C=C1CCCC2(C)CCC(C(C)(C)OC3OC(C)C(O)C(O)C3OC(=O)/C(C)=C\C)CC12` (centres undefined), with 10 µM (active); and `CN1CCN(C(=O)CN[C@@H]2C[C@H]2c2ccc(OCc3ccccc3)cc2)CC1`, with 20.5 µM (active).
The same measure, in the same setting: the figure for `C=C(C(=O)OC[C@H]1O[C@@H](OC(=O)/C=C/c2ccccc2)[C@H](O)[C@@H](O)[C@@H]1O)C(O)CO` (some centres undefined) is 5.63 µM (active); for `CCC(C)C(=O)Oc1cc(C)ccc1C1(COC(=O)C(C)C)CO1` (centres undefined) it is 5.67 µM (active); for `CC(C)(CO)c1cc2cc(NC(=O)C3(c4ccc5c(c4)OC(F)(F)O5)CC3)c(F)cc2n1CC(O)CO` (centres undefined) it is “inactive”.
Still for that read-out and setting: then `COC1=CC(=O)O/C1=C(/OC)[C@@H]1O[C@H]1c1ccccc1`, with 18.3 µM (active).
With `CCN(CC)CCCCCCNc1cc(OC)cc2c(C)ccnc12`, the Potency in test [1] was 12.9 µM (active).
Consider `CC1(C)CCC(C)(C)c2cc(C#Cc3ccc(C(=O)O)cc3)ccc21`, for which the Potency result in test [1] was “inactive”.
For the compound `CC1CCC(=O)CC(SCC(O)C(=O)O)CCC(=O)O1` (centres undefined), the Potency entry in test [1] is “inactive”.
Still for that read-out and setting: then `C/C=C(/C=C(C)/C=C/C=C/C=C(\C)C(=O)C12OC1C(O)(CCO)NC2=O)C(=O)OC` (centres undefined), with 7.96 µM (active); and `COc1ccc(NC(=O)C2C[C@H](C)CC[C@H]2C(C)C)cc1` (some centres undefined), with “inactive”.
Consider `CC(=O)O[C@H]1CC[C@]2(C)[C@H]3CC[C@]4(C)Oc5oc(C)cc(=O)c5C[C@H]4[C@]3(C)CC[C@H]2C1(C)C`, for which the Potency in test [1] is 7.09 µM (active).
As to `CC1OC2OC(=O)C3(C)CC4C5(CO5)C5=CC(=O)OC(C)(C)C5=CC(=O)C4(C)C(C1=O)C23` (centres undefined), in test [1], the Potency was 8.93 µM (active).
The same measure, in the same setting: the figure for `C[C@@H]1O[C@@H](O[C@H]2[C@H](OC(=O)[C@]34CCC(C)(C)C[C@H]3C3=CCC5[C@@]6(C)C[C@H](O)[C@H](O[C@@H]7O[C@H](C(=O)O)[C@@H](O)[C@H](O)[C@H]7O)[C@@](C)(CO)C6[C@H](O)C[C@@]5(C)[C@]3(C)C[C@H]4O)O[C@@H](CO)[C@@H]2O)[C@H](O)[C@H](O)[C@H]1O[C@@H]1OC[C@@H](O)[C@H](O[C@H]2OC[C@](O)(CO)[C@H]2O)[C@H]1O` (some centres undefined) is 0.122 µM (active).
Turning to `C[C@]12CC[C@@H]3c4ccc(OS(=O)(=O)O)cc4CC[C@H]3[C@@H]1CCC2=O`, in test [2], the Potency was 8.49 µM (active). Also, the compound was called inactive in test [3] and in test [4].
As for `C=C1/C(=C/C=C2\CCC[C@]3(C)[C@@H]([C@H](C)/C=C/[C@@H](C)C(C)C)CC[C@@H]23)C[C@@H](O)C[C@@H]1O`, the Potency in test [1] was 14.5 µM (active).
Turning to `CC(=O)S[C@@H]1CC2=CC(=O)CC[C@]2(C)[C@H]2CC[C@@]3(C)[C@@H](CC[C@@]34CCC(=O)O4)[C@H]12`, the Potency entry in test [2] is “inactive”. In addition, the result in test [3] and in test [4] was inactive.
As to `C[C@@H]1O[C@@H](O[C@H]2CC[C@@]3(C)C(CC[C@]4(C)C3CC=C3[C@@H]5CC(C)(C)CC[C@]5(C(=O)O[C@@H]5O[C@H](CO)[C@@H](O)[C@H](O)[C@H]5O)CC[C@]34C)[C@]2(C)CO)[C@H](O)[C@H](O[C@@H]2O[C@H](CO)[C@@H](O)[C@H](O)[C@H]2O)[C@H]1O` (some centres undefined), the Potency in test [1] is 3.46 µM (active).
Regarding `C[C@H]1CC[C@@]2(OC1)O[C@H]1CC3[C@@H]4CC[C@@H]5C[C@@H](O[C@@H]6O[C@H](CO)[C@@H](O[C@@H]7O[C@H](CO[C@@H]8OC[C@@H](O)[C@H](O)[C@H]8O)[C@@H](O[C@@H]8O[C@H](CO)[C@H](O)[C@H](O)[C@H]8O)[C@H](O)[C@H]7O)[C@H](O)[C@H]6O)CC[C@]5(C)C4CC[C@]3(C)[C@H]1[C@@H]2C` (some centres undefined), the Potency in test [1] is 3.46 µM (active).
Consider `O=C(O)c1cc2ccccc2c(Cc2c(O)c(C(=O)O)cc3ccccc23)c1O`, for which, in test [2], the Potency is 4.44 µM (active). In addition, the outcome in test [3] and in test [4] was inactive.
`C=C(C(=O)OC)[C@@H]1CC=C2C=CC(=O)[C@H](C)[C@@]2(C)C1`: the Potency in test [1] is 20.5 µM (active).
